Source: PubChem (The Scripps Research Institute Molecular Screening Center)
MOR-DOR inv ag = inverse agonist of human OPRM1-OPRD1 heterodimerization; P35372+P41143; cell-based MOR-DOR heterodimer luminescence, inverse agonism; inhibition, % at 9.3 µM; 0.21% of 340,000 active; AID 504357; in the data active = inhibition above about 22%, passing the limit was not always enough;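 note: 0% = cells with DMSO and 100% = wells without cells with DMSO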
Target sequence (P35372 whole entry, looked up): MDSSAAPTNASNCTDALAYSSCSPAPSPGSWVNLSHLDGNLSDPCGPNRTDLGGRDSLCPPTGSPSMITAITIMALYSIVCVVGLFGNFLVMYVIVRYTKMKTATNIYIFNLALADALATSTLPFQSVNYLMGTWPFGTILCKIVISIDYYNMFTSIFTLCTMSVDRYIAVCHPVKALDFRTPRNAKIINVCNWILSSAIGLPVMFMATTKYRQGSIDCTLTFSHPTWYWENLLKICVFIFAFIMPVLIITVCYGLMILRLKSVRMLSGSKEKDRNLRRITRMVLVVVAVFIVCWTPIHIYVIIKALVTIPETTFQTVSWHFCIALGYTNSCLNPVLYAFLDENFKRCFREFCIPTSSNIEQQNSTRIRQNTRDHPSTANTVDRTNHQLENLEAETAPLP
Target sequence (P41143 whole entry, looked up): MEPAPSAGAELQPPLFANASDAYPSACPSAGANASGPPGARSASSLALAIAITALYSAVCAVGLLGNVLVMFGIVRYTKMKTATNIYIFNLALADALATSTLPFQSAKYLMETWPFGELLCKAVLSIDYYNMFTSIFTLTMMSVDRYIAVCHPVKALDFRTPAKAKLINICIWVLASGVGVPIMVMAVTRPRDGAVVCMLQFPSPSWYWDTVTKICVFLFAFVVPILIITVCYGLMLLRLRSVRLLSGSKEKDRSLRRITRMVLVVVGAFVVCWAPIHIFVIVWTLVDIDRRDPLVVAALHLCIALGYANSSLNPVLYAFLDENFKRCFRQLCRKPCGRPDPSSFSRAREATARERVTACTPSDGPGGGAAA
HTR5A ag ctr = HTR5A agonism, opioid heterodimer counter-screen; AID 504692; 0.61% of 340,000 active; activation, % at 9.3 µM; HTR5A agonist assay, luminescence, cell-based; in the data active = activation mostly above about 9.5%, no sharp cut-off; inactive = mostly below about 7.6%;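 note: 0% = cells with vehicle only and 100% = reference agonist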
MOR-DOR ag-1 = OPRM1-OPRD1 heterodimerization agonism; 0.3% of 340,000 active; cells, luminescence; P35372+P41143; activation, % at 9.3 µM;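 note: 0% = vehicle-treated cells and 100% = reference agonist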
MsrA inh = inhibitors of bovine MsrA; purified bovine MsrA, absorbance read-out; inhibition, % at 15.5 µM; 0.75% of 360,000 active; AID 651718; in the data active = inhibition above about 4.5%;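 note: 0% = vehicle wells with enzyme and 100% = reference inhibitor wells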
HTR5A inv ctr = counter-screen for OPRM1-OPRD1 inverse agonists: human HTR5A inverse agonism | P47898 | HTR5A cell line, luminescence | inhibition, % at 9.3 µM | 0.083% of 340,000 active | AID 504634; in the data active = inhibition mostly above about 23%, no sharp cut-off; inactive = mostly below about 18%;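 note: 0% = cells with DMSO and 100% = no-cell wells with DMSO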
MsrA act = bovine methionine sulfoxide reductase A activation; purified bovine MsrA, absorbance read-out; activation, % at 10.6 µM; 0.3% of 360,000 active; in the data active = activation above about 7.5%;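 note: 0% = vehicle and 100% = reference activator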
MOR-DOR ag-2 = counter-screen for HTR5A agonists: OPRM1-OPRD1 heterodimerization agonism. shares compounds with HTR5A ag ctr. U2OS counter-screen cells, complementation luminescence, 3 h. activation, % at 9.3 µM. 13% of 800 active. AID 504913
HTR5A ag conf = HTR5A (human) agonism, confirmation | shares compounds with HTR5A ag ctr | HTR5A agonist cell assay, luminescence | activation, % at 9.3 µM | 17% of 800 active | AID 504915; in the data active = activation above about 17%;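 note: 0% = cells with vehicle only and 100% = full reference agonist response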
An asterisk follows results filed as active; · = not tested or not shown. Hits are enriched below; roughly 1.9% of the tested compounds scored in any of these assays. Cut-off read from the data, not from the text of the source, unless noted: active = activation above about 18%; inactive = the rest.

SMILES | MOR-DOR inv ag | HTR5A ag ctr | MOR-DOR ag-1 | MsrA inh | HTR5A inv ctr | MsrA act | MOR-DOR ag-2 | HTR5A ag conf
O=C(CSc1ccc2ccccc2n1)c1ccc2c(c1)OCO2 | -1 | 40* | 0 | 2 | -121 | -12 | 5 | 53*
CCCCNC(=S)NNC(=O)CCn1cc(C)cn1 | 11 | -2 | -2 | 1 | 20 | -1 | · | ·
Cc1cc(OC(=O)c2ccccc2Cl)cc(=O)n1C | -7 | 16* | 2 | 1 | -3 | -1 | 123* | -4
COc1ccc(-c2cc(NC(=O)Cc3c(C)[nH]c4ccccc34)ccc2Nc2cccnc2)cc1F | · | · | · | 0 | · | · | · | ·
CC(C)C[C@H]1CNC(=O)C(=O)N1C[C@@H]1CCCN1C[C@H](Cc1ccccc1)N1C[C@H](CC(C)C)N(CC2CCCCC2)C(=O)C1=O | · | · | · | 1 | · | · | · | ·
COc1ccccc1NC(=S)N1C2CCC1CC(NC(=O)NC13CC4CC(CC(C4)C1)C3)C2 (stereo not given) | -3 | 16* | 1 | 0 | -36 | -1 | 0 | 3
CN(C(=O)c1cccc(NC(=O)Cc2ccc(NC(=O)C3CCCN(C(=O)c4ccccc4)C3)cc2)c1)C1CC1 (stereo not given) | · | · | · | 0 | · | · | · | ·
COc1ccc(C(C)(C)C)cc1NC(=O)c1ccc2ncsc2c1 | -14 | 16* | 2 | -1 | -8 | -2 | 13 | 7
Cc1cc(NCCc2c[nH]c3ccccc23)ccc1Nc1cccnc1 | · | · | · | 0 | · | · | · | ·
O=C(NCCc1c[nH]c2ccccc12)C(=O)NCC(c1cccnc1)N1CCN(c2ccccc2)CC1 (stereo not given) | -6 | 23* | 1 | 0 | -137 | 0 | 2 | 40*
Cc1cc2c(nc1C)CCCN2Cc1ccc(Br)cc1 | · | · | · | 1 | · | · | · | ·
COc1ccc2c(c1)/C(=N/OC(=O)c1cccs1)CCC2 | -26 | 22* | 4 | 0 | -117 | 0 | 3 | 31*
Nc1n[nH]c(=S)n1/N=C1/C(=O)Nc2ccccc21 | 7 | -1 | -1 | 3 | 3 | 6 | · | ·
CCN1CCc2c(sc(NC(=O)C3COc4ccccc4O3)c2C(N)=O)C1 (stereo not given) | 13 | 15* | -2 | 0 | -44 | -3 | -3 | -2
CN(c1ccc(OCC(=O)N2CCCC2)cc1)S(=O)(=O)c1ccc(Cl)cc1 | 11 | 17* | -3 | 1 | -41 | -6 | 1 | -2
O=C(COC(=O)/C=C/c1ccc(C(F)(F)F)cc1)NC(=O)NCc1ccco1 | -2 | 20* | 1 | 1 | -48 | -11 | 119* | 1
Cc1ccc(S(=O)(=O)N2C[C@H]3C(=O)C[C@@H](c4ccccc4)N(S(=O)(=O)c4ccc(C)cc4)[C@H]3C[C@H]2c2cccc(C)c2)cc1 | · | · | · | 0 | · | -3 | · | ·
CCN(Cc1ccccc1)C(=O)Nc1c(Cl)cccc1Cl | · | · | · | 2 | · | · | · | ·
COCCn1c(=NC(=O)CSCC(=O)NC2CCCCC2)sc2cc(OC)ccc21 | 0 | 4 | 0 | 1 | -11 | -10 | · | ·
Cc1ccc(SCCC(=O)Nc2ccccc2Br)cc1 | -22 | -1 | 4 | 0 | -6 | 6 | · | ·
Nc1ncnc2c1ncn2[C@@H]1O[C@H](C(=O)N[C@@H](CCc2ccccc2)C(=O)N2CCN(C(=O)C(F)(F)F)CC2)[C@@H](O)[C@H]1O | · | · | · | 0 | · | · | · | ·
COC(=O)[C@]12C[C@H](CC(=O)NCc3ccc(C)o3)C(=O)N(CCC3=CCCCC3)C1=C[C@H](COCc1ccccc1)O[C@@H]2C | · | · | · | 0 | · | · | · | ·
O=C(CSc1ccc(-c2ccc(F)cc2)nn1)NCc1ccco1 | -9 | 19* | 2 | -1 | -50 | 1 | 2 | 0
CC(C)(C)NC(=O)C1C(c2ccc(C(F)(F)F)cc2)=Nc2ccccc2N1C(=O)c1cccc2ccccc12 (stereo not given) | · | · | · | 1 | · | · | · | ·
Cc1cc(N2CCN(CC(C)(C)O)C[C@H]2C)ccc1N1CCN(Cc2ccccc2)[C@H](C)C1 | · | · | · | 2 | · | · | · | ·
SMILES | MOR-DOR inv ag | HTR5A ag ctr | MOR-DOR ag-1 | MsrA inh | HTR5A inv ctr | MsrA act | MOR-DOR ag-2 | HTR5A ag conf
CCCCC(=O)N1CCN(c2nc3ccc(OCC)cc3s2)CC1 | -3 | -3 | 1 | 0 | 10 | 0 | · | ·
COC(=O)[C@]12C[C@H](CC(=O)NCC34CC5CC(CC(C5)C3)C4)C(=O)N(Cc3ccc4c(c3)OCO4)C1=C[C@H](COCc1ccccc1)O[C@@H]2C | · | · | · | 1 | · | · | · | ·
CCc1ccc(/C=C2/SC(=S)N(CCC(=O)NCCCN3CCOCC3)C2=O)cc1 | 9 | 0 | -2 | 0 | -14 | -1 | · | ·
CCCCOc1ccc(C(=O)N/C(=C\c2cccc([N+](=O)[O-])c2)C(=O)OC(C)C)cc1 | -21 | 16* | 5 | 2 | 8 | 1 | 1 | 2
CCN(/N=C/c1ccc(Cl)cc1)c1cc(=O)n(C)c(=O)[nH]1 | 17 | -3 | -4 | 3 | -3 | -6 | · | ·
Cc1onc(-c2ccccc2)c1C(=O)N/N=C/c1ccc([N+](=O)[O-])c(O)c1 | 5 | 20* | -1 | 1 | -52 | -3 | -1 | 0
O=C(NCc1ccco1)c1cc(C(=O)C2CC2)c[nH]1 | 8 | 17* | -2 | -1 | -44 | -2 | 0 | 6
CCOc1ccccc1N(CC(=O)NCCSc1ccccn1)S(=O)(=O)c1ccc(C)cc1 | -7 | 30* | 1 | -1 | -88 | -2 | 10 | 6
COc1nc(-c2ccccc2)ccc1-c1noc(-c2cccs2)n1 | 18 | 19* | -3 | 0 | -23 | -2 | 2 | -2
Cc1c(NC(=O)CCC(=O)N2CCCCC2)c(=O)n(-c2ccccc2)n1C | 10 | 3 | -2 | 1 | -4 | 0 | · | ·
Cc1ccc(C(=O)NC(=S)Nc2ccc(-c3ccc(CO)o3)cc2)cc1 | 6 | 15* | -1 | 1 | -39 | 1 | 12 | 2
O=C(NCc1ccco1)C(=O)NN=Cc1ccccc1O | · | · | · | 2 | · | · | · | ·
N=C1S/C(=C\c2ccc(O)cc2)C(=O)N1c1ccc(F)cc1 | -40 | 15* | 8 | · | -43 | -10 | 7 | 10
CCOC(=O)N1CCN(C(=O)C[C@H]2C[C@@]3(C(=O)OC)C(=C[C@H](C(C)(C)C)O[C@@H]3C)N(Cc3ccccc3)C2=O)CC1 | · | · | · | 0 | · | · | · | ·
COC(=O)[C@]12C[C@H](CC(=O)NCc3ccc(OC)c(OC)c3)C(=O)N(CCc3ccc(OC)c(OC)c3)C1=C[C@H](C(C)(C)C)O[C@@H]2C | · | · | · | 0 | · | · | · | ·
O=C1OC(c2ccccc2)(c2ccc(O)cc2)c2ccccc21 (stereo not given) | -3 | 22* | 1 | 0 | -87 | -8 | 2 | 12
Cc1nc(Nc2ccc(Cl)cc2)c(C#N)c(=O)[nH]1 | 12 | 16* | -2 | 1 | -43 | -9 | 0 | 2
CCCCCCCCOC(=O)CCc1c(C)[nH]c(=S)[nH]c1=O | -31 | 15* | 5 | 0 | -62 | -12 | 4 | 7
CS(=O)(=O)Nc1cccc(-c2cn3c(n2)SCC3)c1 | 15 | 2 | -3 | 1 | -6 | -10 | · | ·
COC(=O)[C@]12C[C@H](CC(=O)N3CCC(c4ccccc4)CC3)C(=O)N(Cc3ccccc3)C1=C[C@H](C(C)C)O[C@@H]2C1CC1 | · | · | · | 1 | · | · | · | ·
